{
  "source": "the supplement of paper PMC10338343",
  "note": "± gives the standard deviation.",
  "data": [
    {"tested_on": "MILI (PIWIL2) piRISC loaded with L1MC piRNA (26 nt)", "assay": "pre-steady-state target cleavage rate (min^-1); guide: L1MC piRNA 5'p-UAACUAAAUACUAUGCAAGCUGUAGG; higher = faster piRNA-guided slicing of the target", "settings": "auxiliary factor: 500 nM mouse GTSF1", "outline": "(§1)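 The method was Cleave-'n-Seq, in which uncleaved targets from a transcribed, DNA-blocked target RNA library were sequenced after exposure to active affinity-purified piRISC carrying one synthetic guide, with or without GTSF1 partner protein. Reactions contained 0.1 nM library, 1 nM piRISC and, where present, 500 nM GTSF1 in HEPES–potassium acetate buffer at 33 °C for 0–8 or 0–960 min. Reads were normalised to depth and to weakly complementary targets, three trials were pooled, and k3 was capped at 0.0001 min^-1. The pre-steady-state cleavage rate came from a burst-and-steady-state fit.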", "values": [
      {"sequence": "UCCUGGAACAGCUUGCAUAGUAUUAAGAAA", "pre-steady-state target cleavage rate": "0.154 ± 0.045"},
      {"sequence": "UCCUGGUACAGCUUGCUUAGUAUUAAGUUA", "pre-steady-state target cleavage rate": "0.163 ± 0.041"},
      {"sequence": "UCCUGGAACAGCUUGCAUAGUAAUUAGAAA", "pre-steady-state target cleavage rate": "0.0609 ± 0.018"},
      {"sequence": "UCCUGGAACAGCUUCCAUAGUAUUUAGUUA", "pre-steady-state target cleavage rate": "0.0612 ± 0.017"},
      {"sequence": "UCCUGCUACAGCUUGCAUACUAUUUACUUA", "pre-steady-state target cleavage rate": "0.0359 ± 0.011"},
      {"sequence": "UCCUGGAUGAGCUAGCAUAGUAUUUAGAAA", "pre-steady-state target cleavage rate": "0.209 ± 0.049"},
      {"sequence": "UCCUGCUACAGCUUGCCAUAGUAUUUAGUUA", "pre-steady-state target cleavage rate": "0.128 ± 0.015"},
      {"sequence": "UCCUCCUACAGCUUGCAUAGUAUUAACAAA", "pre-steady-state target cleavage rate": "0.11 ± 0.023"},
      {"sequence": "UCCUGGAAGAGCUUCCAUAGUAUUUAGUUA", "pre-steady-state target cleavage rate": "0.297 ± 0.085"},
      {"sequence": "UCCUCCUACACCUUGCAUAGAAUUUAGUUA", "pre-steady-state target cleavage rate": "0.0594 ± 0.019"},
      {"sequence": "UCCUCCUACAGCUUGCAUAGUAUAAAGUAA", "pre-steady-state target cleavage rate": "0.0819 ± 0.019"},
      {"sequence": "UCCUCCUACUGCUUCCAUAGUAUUUAGUUA", "pre-steady-state target cleavage rate": "0.0403 ± 0.0098"},
      {"sequence": "UCCUCCUACUGCUUGCAUAGUAUUUAGUAA", "pre-steady-state target cleavage rate": "0.126 ± 0.017"},
      {"sequence": "UCCUGCUACAGGUUGCAUAGUAUUUUCAAA", "pre-steady-state target cleavage rate": "0.0101 ± 0.0054"},
      {"sequence": "UCCUCCUACAGCUUGCAUAGUAAAAAGAAA", "pre-steady-state target cleavage rate": "0.075 ± 0.02"},
      {"sequence": "UCCUCCUACACCUUGCAUAGUAUUUAGAUA", "pre-steady-state target cleavage rate": "0.161 ± 0.044"},
      {"sequence": "UCCUGGAAGUCCUUGCAUAGUAUUUAGUAA", "pre-steady-state target cleavage rate": "0.122 ± 0.021"},
      {"sequence": "UCCUCCUACAGCUUGCACUAGUAUUUAGUUA", "pre-steady-state target cleavage rate": "0.0877 ± 0.019"},
      {"sequence": "UCCUGGUACAGCUUGCAUAGUAUUUUGAUA", "pre-steady-state target cleavage rate": "0.0966 ± 0.025"},
      {"sequence": "UCCUCCUACAGCUUGCAUAGUAUAUAGAAA", "pre-steady-state target cleavage rate": "0.105 ± 0.028"},
      {"sequence": "UCCUGCUACAGCUUGCAUUGUAUUUACAAA", "pre-steady-state target cleavage rate": "0.0245 ± 0.01"},
      {"sequence": "UCCUGCUACAGCUUGCAUAGUAUAUUGUUA", "pre-steady-state target cleavage rate": "0.187 ± 0.036"},
      {"sequence": "UCCUGGAACAGCUUGCAUAGCAUUUAGUUA", "pre-steady-state target cleavage rate": "0.0886 ± 0.013"},
      {"sequence": "UCCUCCUACAGCUUGCAUACUAUUUUGUUA", "pre-steady-state target cleavage rate": "0.0272 ± 0.0077"},
      {"sequence": "UCCUGGAUGAGCUUGCAUAAUAUUUAGUUA", "pre-steady-state target cleavage rate": "0.266 ± 0.035"},
      {"sequence": "UCCUGGAUGUGCUUCCAAAGUAUUUAGUUA", "pre-steady-state target cleavage rate": "0.0214 ± 0.0068"},
      {"sequence": "UCCUGGAUGAGCUUGCAAAGUAUUUAGAAA", "pre-steady-state target cleavage rate": "0.0447 ± 0.013"},
      {"sequence": "UCCUGGUACAGCUUGCAUAGUAAUAAGUUA", "pre-steady-state target cleavage rate": "0.204 ± 0.033"},
      {"sequence": "UCCUGGAUGACCUAGCAUAGUAUUUAGUUA", "pre-steady-state target cleavage rate": "0.0953 ± 0.022"},
      {"sequence": "UCCUGCUACAGCUUGCAAAGUUUUUAGUUA", "pre-steady-state target cleavage rate": "0.0201 ± 0.0069"},
      {"sequence": "UCCUGGUACAGCUUGCAAAGUAUUUUCAAA", "pre-steady-state target cleavage rate": "0.0283 ± 0.012"},
      {"sequence": "UCCUGCUACAGCUUGCAUAGAAAUUAGUUA", "pre-steady-state target cleavage rate": "0.059 ± 0.015"},
      {"sequence": "UCCUCCUACAGCUUGCAUAGUUUUAAGUUA", "pre-steady-state target cleavage rate": "0.0543 ± 0.012"},
      {"sequence": "UCCUGCUUCAGCUUGCAUAGAAUUUAGUUA", "pre-steady-state target cleavage rate": "0.0587 ± 0.011"},
      {"sequence": "UCCUGGAUGUGCUUGUCAUAGUAUUUAGUUA", "pre-steady-state target cleavage rate": "0.0294 ± 0.0075"},
      {"sequence": "UCCUCCUACAGCUUGCAUAGUAUUUAGCUUA", "pre-steady-state target cleavage rate": "0.253 ± 0.075"},
      {"sequence": "UCCUGGAUGACCUUGCAUAGUAUUUAGAUA", "pre-steady-state target cleavage rate": "0.115 ± 0.034"},
      {"sequence": "UCCUCCUUCAGCUUGCAUAGUAUUUACUUA", "pre-steady-state target cleavage rate": "0.132 ± 0.023"},
      {"sequence": "UCCUGGAACAGCUUGGAUAGUAUUAAGUUA", "pre-steady-state target cleavage rate": "0.186 ± 0.033"},
      {"sequence": "UCCUGCUACAGCUUGCAUAGUAUUGAGUUA", "pre-steady-state target cleavage rate": "0.114 ± 0.027"}
    ]},
    {"tested_on": "EfPiwi piRISC loaded with L1MC piRNA (26 nt)", "assay": "pre-steady-state target cleavage rate (min^-1); auxiliary factor: 500 nM Ephydatia muelleri Gtsf1; guide: L1MC piRNA 5'p-UAACUAAAUACUAUGCAAGCUGUAGG; MIWI and MILI are mouse PIWI proteins and EfPiwi is from a freshwater sponge; tags in brackets are library labels; higher = faster piRNA-guided slicing of the target", "settings": "not given", "outline": "as §1", "values": [
      {"sequence": "UCCUGGAACAGCUUGCAUAGUAUUAAGAAA", "pre-steady-state target cleavage rate": "0.00313 ± 0.0019"},
      {"sequence": "UCCUGGUACAGCUUGCUUAGUAUUAAGUUA", "pre-steady-state target cleavage rate": "0.00311 ± 0.0027"},
      {"sequence": "UCCUGGAACAGCUUGCAUAGUAAUUAGAAA", "pre-steady-state target cleavage rate": "0.00338 ± 0.0026"},
      {"sequence": "UCCUGGAACAGCUUCCAUAGUAUUUAGUUA", "pre-steady-state target cleavage rate": "0.00225 ± 0.0021"},
      {"sequence": "UCCUGCUACAGCUUGCAUACUAUUUACUUA", "pre-steady-state target cleavage rate": "0.00325 ± 0.0023"},
      {"sequence": "UCCUGGAUGAGCUAGCAUAGUAUUUAGAAA", "pre-steady-state target cleavage rate": "0.00297 ± 0.0019"},
      {"sequence": "UCCUGCUACAGCUUGCCAUAGUAUUUAGUUA", "pre-steady-state target cleavage rate": "0.00382 ± 0.0023"},
      {"sequence": "UCCUCCUACAGCUUGCAUAGUAUUAACAAA", "pre-steady-state target cleavage rate": "0.00454 ± 0.0033"},
      {"sequence": "UCCUGGAAGAGCUUCCAUAGUAUUUAGUUA", "pre-steady-state target cleavage rate": "0.00329 ± 0.0011"},
      {"sequence": "UCCUCCUACACCUUGCAUAGAAUUUAGUUA", "pre-steady-state target cleavage rate": "0.0018 ± 0.0016"},
      {"sequence": "UCCUCCUACAGCUUGCAUAGUAUAAAGUAA", "pre-steady-state target cleavage rate": "0.0031 ± 0.0024"},
      {"sequence": "UCCUCCUACUGCUUCCAUAGUAUUUAGUUA", "pre-steady-state target cleavage rate": "0.0043 ± 0.0018"},
      {"sequence": "UCCUCCUACUGCUUGCAUAGUAUUUAGUAA", "pre-steady-state target cleavage rate": "0.00527 ± 0.0023"},
      {"sequence": "UCCUGCUACAGGUUGCAUAGUAUUUUCAAA", "pre-steady-state target cleavage rate": "0.00243 ± 0.0019"},
      {"sequence": "UCCUCCUACAGCUUGCAUAGUAAAAAGAAA", "pre-steady-state target cleavage rate": "0.00287 ± 0.0026"},
      {"sequence": "UCCUCCUACACCUUGCAUAGUAUUUAGAUA", "pre-steady-state target cleavage rate": "0.004 ± 0.0023"},
      {"sequence": "UCCUGGAAGUCCUUGCAUAGUAUUUAGUAA", "pre-steady-state target cleavage rate": "0.00346 ± 0.0028"},
      {"sequence": "UCCUCCUACAGCUUGCACUAGUAUUUAGUUA", "pre-steady-state target cleavage rate": "0.0137 ± 0.0056"},
      {"sequence": "UCCUGGUACAGCUUGCAUAGUAUUUUGAUA", "pre-steady-state target cleavage rate": "0.00381 ± 0.0026"},
      {"sequence": "UCCUCCUACAGCUUGCAUAGUAUAUAGAAA", "pre-steady-state target cleavage rate": "0.00329 ± 0.0015"},
      {"sequence": "UCCUGCUACAGCUUGCAUUGUAUUUACAAA", "pre-steady-state target cleavage rate": "0.00313 ± 0.0028"},
      {"sequence": "UCCUGCUACAGCUUGCAUAGUAUAUUGUUA", "pre-steady-state target cleavage rate": "0.00351 ± 0.0021"},
      {"sequence": "UCCUGGAACAGCUUGCAUAGCAUUUAGUUA", "pre-steady-state target cleavage rate": "0.00399 ± 0.0015"},
      {"sequence": "UCCUCCUACAGCUUGCAUACUAUUUUGUUA", "pre-steady-state target cleavage rate": "0.00468 ± 0.0034"},
      {"sequence": "UCCUGGAUGAGCUUGCAUAAUAUUUAGUUA", "pre-steady-state target cleavage rate": "0.00543 ± 0.0021"},
      {"sequence": "UCCUGGAUGUGCUUCCAAAGUAUUUAGUUA", "pre-steady-state target cleavage rate": "0.00463 ± 0.0046"},
      {"sequence": "UCCUGGAUGAGCUUGCAAAGUAUUUAGAAA", "pre-steady-state target cleavage rate": "0.00395 ± 0.0031"},
      {"sequence": "UCCUGGUACAGCUUGCAUAGUAAUAAGUUA", "pre-steady-state target cleavage rate": "0.00546 ± 0.0031"},
      {"sequence": "UCCUGGAUGACCUAGCAUAGUAUUUAGUUA", "pre-steady-state target cleavage rate": "0.0121 ± 0.0072"},
      {"sequence": "UCCUGCUACAGCUUGCAAAGUUUUUAGUUA", "pre-steady-state target cleavage rate": "0.00207 ± 0.002"},
      {"sequence": "UCCUGGUACAGCUUGCAAAGUAUUUUCAAA", "pre-steady-state target cleavage rate": "0.00424 ± 0.0036"},
      {"sequence": "UCCUGCUACAGCUUGCAUAGAAAUUAGUUA", "pre-steady-state target cleavage rate": "0.0026 ± 0.0021"},
      {"sequence": "UCCUCCUACAGCUUGCAUAGUUUUAAGUUA", "pre-steady-state target cleavage rate": "0.00431 ± 0.0024"},
      {"sequence": "UCCUGCUUCAGCUUGCAUAGAAUUUAGUUA", "pre-steady-state target cleavage rate": "0.00544 ± 0.0015"},
      {"sequence": "UCCUGGAUGUGCUUGUCAUAGUAUUUAGUUA", "pre-steady-state target cleavage rate": "0.00492 ± 0.0031"},
      {"sequence": "UCCUCCUACAGCUUGCAUAGUAUUUAGCUUA", "pre-steady-state target cleavage rate": "0.00683 ± 0.0027"},
      {"sequence": "UCCUGGAUGACCUUGCAUAGUAUUUAGAUA", "pre-steady-state target cleavage rate": "0.00355 ± 0.0027"},
      {"sequence": "UCCUCCUUCAGCUUGCAUAGUAUUUACUUA", "pre-steady-state target cleavage rate": "0.00514 ± 0.0032"},
      {"sequence": "UCCUGGAACAGCUUGGAUAGUAUUAAGUUA", "pre-steady-state target cleavage rate": "0.00405 ± 0.0034"},
      {"sequence": "UCCUGCUACAGCUUGCAUAGUAUUGAGUUA", "pre-steady-state target cleavage rate": "0.00424 ± 0.0019"}
    ]}
  ]
}
